In the library only some 11% were active in any assay of this set; here they are far more common.
MCF10A rereplic: A quantitative high throughput screen for small molecules that induce DNA re-replication in MCF 10a normal breast cells. Potency, µM (titrated, usually from 46.1 µM), without a hit: top-dose activity, positive = re-replication, most hits filed as activators. actives 2.9% (n = 350,000). MCF 10A DNA re-replication, Hoechst nuclear intensity, 48 h; note: potency is the fitted concentration of half-maximal effect; % of control where 0% means no effect; nearly all actives have a fitted effect of over 50% in size
IL1B secr inh: qHTS for Inhibitors of Inflammasome Signaling: IL-1-beta AlphaLISA Primary Screen | THP-1 LPS/ATP IL-1B secretion, AlphaLISA, 16 h; stronger effect = lower value | activity change, % at 57.5 µM | actives 4.7% (n = 360,000); in the data active = activity change below about -50%; inconclusive = mostly about -30% to -49%; note: % is set by controls: 0 for no effect and ±100 for the full control effect
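Secreted IL-1B measured by AlphaLISA bead assay after 16 h compound exposure of THP-1 cells; compounds (final up to 57.5 uM) added 1 h before LPS (250 ng/mL) and ATP (1.25 mM) stimulation; lower signal means less secretion.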
SW480 rereplic: A quantitative high throughput screen for small molecules that induce DNA re-replication in SW480 colon adenocarcinoma cells | SW480 DNA re-replication, Hoechst DNA content imaging, 48 h | Potency, µM (highest dose often 46.1 µM), without a hit: top-dose re-replication activation, hits mostly activators | actives 1.8% (n = 340,000); note: potency is the fitted concentration of half-maximal effect; % of control where 0% means no effect; nearly all actives have a fitted effect of over 55% in size
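Image-based read-out: total Hoechst fluorescence of nuclei (405 nm excitation, 500-530 nm emission), with hits raising the fraction of high-intensity nuclei. SW480 colon cells incubated 48 hr with compounds at 37 C.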
Gal4-VP16 FLuc: VP16 counterscreen qHTS for inhibitors of ROR gamma transcriptional activity | Potency, µM (highest dose often 53.6 µM), for the others: at the top dose activity, negative = inhibition, actives largely listed as inhibitors | actives 3.5% (n = 310,000) | Drosophila S2 Gal4-VP16 UAS-luciferase, luminescence, 20 h | AID 2546, 2010;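 note: Gal4-VP16 expression switched on by copper sulfate through the metallothionein promoter; potency is the fitted concentration of half-maximal effect; % is set by controls: 0 for no effect and ±100 for the full control effect; nearly all actives have a fitted effect of over 50% in size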
RORgamma inh: qHTS for inhibitors of ROR gamma transcriptional activity. Potency, µM (titrated, usually from 53.6 µM), for the others: at the top dose activity change, negative = inhibition, usual class: inhibitors. Nuclear receptor ROR-gamma (Mus musculus), P51450. AID 2551, 2010. Drosophila S2 Gal4-RORgamma UAS-luciferase reporter, 20 h. actives 5.4% (n = 310,000); note: potency is the fitted concentration of half-maximal effect; % is set by controls: 0 for no effect and ±100 for the full control effect; nearly all actives have a fitted effect of over 60% in size
Target sequence (P51450 whole entry, looked up, the tested form may be a part): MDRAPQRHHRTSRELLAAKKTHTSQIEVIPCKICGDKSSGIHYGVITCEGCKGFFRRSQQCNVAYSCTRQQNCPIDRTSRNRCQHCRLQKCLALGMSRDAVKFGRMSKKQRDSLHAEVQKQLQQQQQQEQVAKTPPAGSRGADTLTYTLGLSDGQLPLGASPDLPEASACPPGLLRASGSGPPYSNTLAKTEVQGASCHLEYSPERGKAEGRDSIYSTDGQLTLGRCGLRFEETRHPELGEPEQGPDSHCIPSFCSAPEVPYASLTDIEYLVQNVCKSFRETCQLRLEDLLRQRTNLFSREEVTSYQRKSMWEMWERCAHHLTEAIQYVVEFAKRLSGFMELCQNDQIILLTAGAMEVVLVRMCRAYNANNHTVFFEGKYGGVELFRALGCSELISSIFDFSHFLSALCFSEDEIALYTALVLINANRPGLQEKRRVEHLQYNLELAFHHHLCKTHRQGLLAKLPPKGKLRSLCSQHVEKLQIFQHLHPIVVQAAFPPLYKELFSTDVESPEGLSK
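Stably transfected Drosophila Schneider cells are the test system, with ROR gamma fused to Gal4 and luciferase under UAS control; luminescence is read after 20 hr of 700 uM copper sulfate induction at ambient temperature.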
The depositor's hits bear a star; ? = inconclusive; . = not tested or not shown; [ ] = dose if it differs, or a comment. Unless noted, calls come from the whole dose curve; as a rule, active = well fitted curve in the direction sought with a large enough effect; inconclusive = small, poorly fitted or top-dose-only effect, or another doubt; inactive = no such curve, though single readings can be large; an effect the other way counts as inactive or inconclusive.

SMILES	MCF10A rereplic	IL1B secr inh	SW480 rereplic	Gal4-VP16 FLuc	RORgamma inh
Cn1c(C(=O)Nc2ccc3c(c2)OCCO3)cc2c(=O)n(C)c3ccccc3c21	9%	-69*	-1%	3%	30%
CCn1c(CN(C)c2ccccc2)nc2ccccc21	?	-17	-6%	22µM*	10µM*
Fc1cccc(NC(=S)NCc2ccccc2Cl)c1	0%	?	9%	11µM*	7.1µM*
OCCNc1nc(N2CCCCC2)nc2ccccc12	2%	12	-6%	3%	-3%
CCOc1cc(Br)c(CN2C(=O)NC3(CCCCCC3)C2=O)cc1OCC	?	-19	0%	-12%	21%
CN(C)c1ccc(-c2csc(C(O)c3ccc(F)c(F)c3)n2)cc1 (stereo unspecified)	.	-15	.	.	.
CC(=O)c1ccc(S(=O)(=O)N2CCN(CC(=O)NC(=O)NC3CCCCC3)CC2)cc1	5%	-9	2%	.	.
CCc1nc2c(OCc3cc(Cl)cc(Cl)c3)cccn2c1N(C)C(=O)Nc1ccccc1OC	.	0	.	.	.
C/C(=N\NC(=S)NCCc1ccccc1)c1cccc(Br)c1	16%	34	-4%	?	4.5µM*
Cc1ccc(-c2cc(C3C4C=CCCC4(C)C(=O)N3Cc3ccccc3)ccc2F)cc1 (stereo unspecified)	.	.	.	-3%	15%
CC(C)CC(=O)NCCNC(=O)c1cc(OCC(F)(F)F)ccc1OCC(F)(F)F	-3%	-14	-6%	4%	-1%
O=C(NCCc1ccc(F)cc1)C1CCC(=O)N(CC2CCCCC2)C1 (stereo unspecified)	.	24	.	.	.
CC1(C)C(=O)Nc2ccccc2N1C(=O)COC(=O)c1cccc(O)c1	6%	-22	?	.	.
N#Cc1ccc(CN2CCN(C(=O)CN3C(=O)NC4(CCCC4)C3=O)CC2)cc1	9%	27	-2%	.	.
CC(C)C[C@H]1CNC(=S)N1CC1CCN(CCCC2CCCCC2)CC1	?	-54*	-2%	.	.
N=C1C(=O)OCC1c1ccccc1NC(=O)Nc1ccccc1 (stereo unspecified)	2%	5	-5%	-21%	-3%
CCOC(=O)c1oc2ccc(S(=O)(=O)n3nc(-c4ccccc4)cc3N)cc2c1C	15%	-20	4%	11µM*	-36%
O=C(O)[C@H]1[C@H]2C[C@H]3c4[nH]c5ccccc5c4CCN3C[C@@H]2CC[C@@H]1O	.	.	.	-18%	-19%
COc1ccc(Cl)cc1NC(=S)NCCc1c[nH]c2ccccc12	-2%	21	?	7.1µM*	5.6µM*
CN(C)S(=O)(=O)c1cccc(NC(=S)Nc2cccc3cnccc23)c1	21µM*	39	?	?	?
COc1ccc(C(=O)N2CCN(c3ccc(F)cc3)CC2)cc1S(=O)(=O)NC1CC1	0%	-13	-1%	.	.
Cc1cc2c(cc1C)-n1nnnc1C(N1CCCC1)C(=O)N2 (stereo unspecified)	.	3	.	.	.
S=C1NC2(CCCCCC2)N=C1c1ccccc1	-2%	16	-39%	?	2µM*
COc1cc(C=O)ccc1OCc1ccncc1	-6%	0	-16%	-14%	-10%
CCCOc1ccccc1NC(=O)/C=C/C(N)=O	4.5µM*	-6	13µM*	4.5µM*	4µM*
SMILES	MCF10A rereplic	IL1B secr inh	SW480 rereplic	Gal4-VP16 FLuc	RORgamma inh
CCOc1cc(/C=C2\SC(=O)N(c3ccc(O)cc3)C2=O)ccc1O	2%	?	13%	-7%	-15%
O=C(N/N=C/c1cccs1)c1cc(-c2cccc3ccccc23)n[nH]1	23µM*	-52*	?	5µM*	5µM*
S=C(NNc1ccnc2cc(Cl)ccc12)Nc1ccccc1Cl	?	-91*	?	?	-1%
CC(=O)Nc1ccc(N=Nc2ccccc2)cc1	-6%	-21	?	21%	12%
Cc1ccc(C(=O)N/C(=C/c2ccc(-c3ccc([N+](=O)[O-])cc3)o2)C(=O)NCCCN(C)C)cc1	?	.	23µM*	.	.
COc1ccc(/C=N/Nc2nc(Nc3ccccc3)nc(N3CCCC3)n2)cc1[N+](=O)[O-]	?	-88*	18µM*	-30%	13µM*
COc1ccc(OC)c(C=NNC(=O)c2ccc(NS(=O)(=O)c3cccs3)cc2)c1	5%	26	10%	.	.
Cc1nc(C(F)(F)F)ccc1C(=O)N1CCC(C)(C(=O)O)C1 (stereo unspecified)	.	20	.	.	.
Cc1ccc(C)c(-c2nnc(NC(=O)c3ccc([N+](=O)[O-])o3)o2)c1	?	-10	?	.	.
COc1ccc(CNC(=O)C2CCN(S(=O)(=O)c3ccc4c(c3)CC(C)N4C(C)=O)CC2)cc1 (stereo unspecified)	8%	-76*	?	-3%	-3%
Oc1ccc2ccccc2c1CNc1ccccc1	?	-29	?	.	.
S=c1nc(C2COc3ccccc3O2)[nH][nH]1 (stereo unspecified)	-4%	-1	-16%	17%	13µM*
Cc1ccccc1-n1c(Cc2cccs2)n[nH]c1=S	-2%	-15	13%	?	1.4µM*
COC(=O)NC(CC(C)=O)c1cccc(C)c1 (stereo unspecified)	.	.	.	5%[10 µM]	1%[10 µM]
CCOC(=O)COc1ccccc1/C=C\[N+](=O)[O-]	?	-100*	4.1µM*	3.5µM*	16µM*
COc1ccc(-c2cn(-c3ccc(C)cc3C)c(=S)[nH]2)cc1OC	4%	17	-3%	?	?
Cc1ccccc1-c1cnc(C(O)c2cccc(C)c2C)[nH]1 (stereo unspecified)	.	-7	.	.	.

Compound activity (PubChem)
